Records with an inconclusive call do not appear. Active and inactive are the calls of the source. Calls come from the whole dose curve; as a rule, active = well fitted curve in the direction sought with a large enough effect; inconclusive = small, poorly fitted or top-dose-only effect; inactive = flat fitted curve, though single readings scatter.
Assay: Quantitative high throughput screen for delayed death inhibitors of the malarial parasite plastid: Hit Validation with 3D7 at 48 hr using Flow Cytometry
Details: P. falciparum 3D7 growth, flow cytometry SYBR/MitoTracker; fraction of growth remaining: at 50 µM (top of the series)
Text: The goal of this screen is to discover new antimalarial compounds that act by inhibiting the development of the apicoplast organelle in the malarial parasite Plasmodium falciparum. Some antibiotics, such as azithromycin and tetracycline, are known to interfere with the apicoplast translational machinery, and have a potent antimalarial effect. […] We developed a cell-based quantitative high throughput screen that leverages this "delayed death" phenotype to enrich for compounds that target the apicoplast. To detect small molecules that cause the delayed death phenotype, erythrocytes infected with firefly luciferase-expressing parasites were incubated with compounds for either one or two generations, corresponding to 48 and 96 hours, respectively. Growth inhibition was detected by a decrease in luciferase activity. Compounds that inhibited parasite growth in the second generation at least five-fold more potently than in the first generation were defined as delayed death inducing. These compounds were selected for confirmatory screening using a flow cytometry based assay. This hit validation assay used the 3D7 cell line and measured at 48 hours. NIH Molecular Libraries Probe Production Network [MLPCN] NIH Chemical Genomics Center [NCGC] MLPCN Grant: R21 NS059500 Assay Provider: David Fidock and Eric Ekland, Columbia University
Test compounds were diluted in 20 microliters of complete media (RPMI 1640 with 0.5% w/v Albumax (GIBCO), 24 mM sodium bicarbonate (Sigma) and 10 ug/mL gentamycin (Gibco)) in clear 384-well plates (Greiner). All liquid handling was conducted using a Bio Tek Precision 2000 pipetting system. Twenty microliters of infected erythrocytes, 0.2% parasitemia (for 48 hour time points) or 0.1% parasitemia (for 96 hour time points) were added to the compound dilutions (1% hematocrit, final concentration; 40 microliters, total culture volume). The assay plates were incubated for 48 hours, or 96 hours, at 37 masculine C in a humidified chamber (Billups- Rothenberg, Del Mar, CA, USA), gassed with 5%CO2/5%O2/ 90%N2. After one generation (48 hours), 5 microliters of culture were harvested and transferred to a second 384 well plate for fluorescent staining. Samples were stained with 30 microliters of 2 x SYBR Green I (Invitrogen) and 150nM MitoTracker Deep Red (Invitrogen) diluted in 0.9% NaCl, 0.2% dextrose (Baxter) supplemented with 2.5% Fetal Calf Serum (Gibco) (saline/FCS). Mature erythrocytes lack nuclei and mitochondria, therefore only parasitized erythrocytes retain the SYBR Green I and MitoTracker Deep Red. After 30 minutes at 37 masculine C, the stained cells were diluted in an additional 60 microliters of saline/FCS. The samples were harvested directly from the 384 well plate using a Hypercyt High Capacity Flow Platform (Intellicyt) paired with a C6 Flow Cytometer (Accuri). The flow cytometry files were analyzed using FlowJo software (FlowJo).

Row | SMILES | Potency | fraction of growth remaining
1 | O=C(NCc1cccnc1)c1ccc(NS(=O)(=O)c2ccccc2)cc1 | 30.9 µM (active) | 
2 | COc1cccc(CN2CCN(c3nc4nonc4nc3N3CCCCC3)CC2=O)c1 | 5.55 µM (active) | 
3 | CCOc1ccc(S(=O)(=O)Nc2cc(S(=O)(=O)N(CC)CC)ccc2N2CCCC2)cc1 | 12.5 µM (active) | 
4 | Cc1ccc(-n2c(-c3ccc(Cl)cc3)c[n+]3c2CCC3)cc1 | 4.64 µM (active) | 
5 | COc1ccc2cc3cc(C(=O)Nc4ccc5c(c4)OCO5)oc3nc2c1 | 48.3 µM (active) | 
6 | CCOC(=O)c1ccc2c(c1)n(CC)c(/C=C/N(C)c1ccccc1)[n+]2CC | 1.52 µM (active) | 
7 | Cc1ccc(CN2CCC(n3nccc3NC(=O)c3ccccc3C)CC2)o1 |  | 0.498 (active)
8 | CC1=Nc2cc(C(=O)N3CCCC3)ccc2Sc2ccc(C)cc21 |  | 0.151 (active)
9 | CCOc1ccc(NC(=O)C[n+]2ccc(N(C)C)cc2)cc1 | 25.8 µM (active) | 
10 | CC(=O)NC[C@@H]1CN(c2ccc(N3CCOCC3)c(F)c2)C(=O)O1 | inactive | 
11 | Clc1ccc(-c2c[n+](Cc3ccc(Cl)cc3Cl)c3n2CCCCC3)cc1 | 5.64 µM (active) | 
12 | CCc1nc(SCC(=O)Nc2ccc(N(C)C)cc2)n[nH]1 | 0.4 µM (active) | 
13 | CCCc1cc(=O)oc2cc(OC(C)C(=O)NCc3ccccn3)c(Cl)cc12 (stereo not drawn) | 16.9 µM (active) | 
14 | CCCCOc1ccc(N2C(N)=NC(N)=NC23CCCCC3)cc1 | 22.2 µM (active) | 
15 | Cc1c(F)c(N2CCNC(C)C2)cc2c1c(=O)c(C(=O)O)cn2C1CC1 (stereo not drawn) | 5.98 µM (active) | 
16 | Cc1ccc(S(=O)(=O)Nc2ccc(C(=O)Nc3ccncc3)cc2)cc1 | 26.3 µM (active) | 
17 | CCCc1c(CC)c(=N)c2ccccc2n1C | 6.48 µM (active) | 
18 | CCCCN(CCCNC(=O)c1ccc(CS(=O)(=O)c2ccc(OC)cc2)o1)Cc1ccccc1 |  | 0.163 (active)
19 | COc1ccccc1N1CCN(CCC(=O)Nc2ccc(F)cc2)CC1 | 18.3 µM (active) | 
20 | CO[C@@H]1[C@@H](OC2OC(C)C(OC3CC(C)(O)C(OC(=O)CC(C)C)C(C)O3)C(N(C)C)C2O)[C@@H](CC=O)C[C@@H](C)C(=O)/C=C\C2O[C@H]2C[C@@H](C)OC(=O)C[C@H]1OC(C)=O (stereo partly drawn) | 2.95 µM (active) | 
21 | c1csc(CNc2ncnc3nc[nH]c23)c1 | inactive | 
22 | CCCCN(CCCNC(=O)C1CCN(C(=O)c2cc3sccc3n2C)CC1)Cc1ccccc1 | 9.82 µM (active) | 
23 | O=C(CNC(=O)C1CCCCC1)OC(C(=O)c1ccccc1)c1ccccc1 (stereo not drawn) | inactive | 
24 | N#Cc1cccc(NC(=O)Cn2c3[n+](c4ccc(C(F)(F)F)cc42)CCCCC3)c1 | 19.9 µM (active) | 
25 | O=C(CSc1ccc(-c2cccnc2)nn1)Nc1ccccc1C(F)(F)F | 12.4 µM (active) | 
26 | CCC(=O)OC1C(N(C)C)CC(C)O[C@H]1O[C@H]1[C@H](C)[C@@H](O[C@H]2CC(OC)[C@@H](O)C(C)O2)[C@H](C)C(=O)O[C@@H](CC)[C@](C)(O)[C@@H](O)[C@H](C)C(=O)[C@@H](C)C[C@]1(C)O (stereo partly drawn) | inactive | 
27 | COc1ccc(NC(=S)N2CCC(Cc3ccccc3)CC2)cc1OC | 46.5 µM (active) | 
28 | COc1ccc2c(ccc[n+]2CC(=O)c2ccccc2)c1 | 9.29 µM (active) | 

— PubChem BioAssay AID624329 (National Center for Advancing Translational Sciences (NCATS), 2012)
